In all, about 63,000 compounds went through this assay and about 1,100 (1.7%) were called active. Rule as the data show it: active = cytotoxicity above about 50%; inactive = the rest. Shown is part of a subset that was picked to be rich in actives. Results with a measured potency or affinity are listed apart.

The assay is described as follows: HPDE-C7 pancreatic duct cell viability loss – fluorescence, HTS (AID 430).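 Also: cells exposed to compound for 48 hours before viability readout; 0% = vehicle and 100% = reference cytotoxic drug.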 The following applies: HPDE-C7 pancreatic duct cells viability, at 10 µM, hits give high values.
As to `Cc1cc(NC(=O)CSc2nnc(Cn3c(=O)sc4ccccc43)n2-c2ccccc2C)no1`, the cytotoxicity was -24.2% (inactive).
The value for `CCOC(=O)N1CCN(S(=O)(=O)c2cc(Cl)c(OC)cc2Cl)CC1` was -2.9% (inactive).
Then `c1ccc(CN2CCN(c3ncnc4nc[nH]c34)CC2)cc1`, with 8.4% (inactive); and `COC(=O)Nc1nc2ccc(Sc3ccccc3)cc2[nH]1`, with 60.6% (active); and `O=C(CSc1ncnc2c1oc1ccccc12)Nc1cccc(C(F)(F)F)c1`, with 2.9% (inactive).
Turning to `CCn1c(=O)c(C(=O)Nn2c(C)nc3ccccc3c2=O)c(O)c2ccccc21`, the cytotoxicity was 21.7% (inactive).
For the compound `O=S(=O)(Nc1ccc2c(c1)OCCO2)c1ccc2oc3ccccc3c2c1`, the cytotoxicity was 83.9% (active).
Then `CC(C)OCCCNC(=O)c1c(N)n(/N=C/c2ccccn2)c2nc3ccccc3nc12`, with 28.4% (inactive); and `COc1ccc(NC(=O)C(Cc2ccccc2)NC(=O)c2ccco2)cc1OC` (configuration not stated), with -0.4% (inactive).
As for `Cc1ccc2[nH]c3c(c2c1)CN(C(=O)CN1CCN(c2ccccc2)CC1)CC3`, the cytotoxicity is 26.1% (inactive).
Then `Cc1cc(=O)n2c3c(sc2n1)C(=O)N(Cc1ccccc1)C3=O`, with 3.8% (inactive); and `COC(=O)CC1=NC(=O)CS1`, with 0.6% (inactive); and `O=C(OCc1nc2ccccc2s1)C1CCN(C2=NS(=O)(=O)c3ccccc32)CC1`, with 1.1% (inactive).
`O=C(Nc1ccc(Cc2ccncc2)cc1)C1CC1`: the cytotoxicity is -38.5% (inactive).
`CCOc1ccc(NS(=O)(=O)c2ccc3c(c2)CCN3C(=O)CCC(=O)O)cc1`: the cytotoxicity is -5.5% (inactive).
The value for `C=CCn1c(SCC(=O)O)nnc1-c1cccc(Cl)c1` was 5.9% (inactive); that for `NS(=O)(=O)c1ccc(Nc2nc(-c3ccc(O)cc3)cs2)cc1` was -1.2% (inactive); that for `COCCNC(=O)C1CC(c2cccc(OC)c2)=NO1` (configuration not stated) was -6.9% (inactive).
The value for `O=C(Nc1cc(C(=O)N2CCOCC2)cc(C(=O)N2CCOCC2)c1)c1cc(F)c(F)cc1Cl` was -14.6% (inactive); that for `Cc1ccc(/C(O)=C2\C(=O)C(=O)N(c3cc(C)on3)C2c2cccc(Cl)c2)cc1` (configuration not stated) was 51.8% (active).
Then `O=C(O)CC(c1ccc(Cl)cc1)N1C(=O)CCC1=O` (configuration not stated), with -2.8% (inactive); and `CCOC(=O)c1c(O)c2c(n(Cc3ccco3)c1=O)CCCC2`, with -1.8% (inactive); and `CCOC(=O)C1=C(CSc2nc(C)cc(C)c2C#N)OC(N)=C(C#N)C1c1cccs1` (configuration not stated), with -28.5% (inactive).
For the compound `CCCCn1c(=O)[nH]c(=O)c2c1nc(COC(=O)c1c(C)noc1C)n2CCC`, the cytotoxicity was -7% (inactive).
The value for `COc1cccc(-c2nnc(NC(=O)c3ccc(S(=O)(=O)N(CC(C)C)CC(C)C)cc3)o2)c1` was 51.2% (active); that for `Cc1noc(C(=O)Nc2sc3c(c2C#N)CCC3)c1Cl` was 19% (inactive).
For the compound `CCCCN(C(=O)NC(=O)Nc1ccccc1OC)S(C)(=O)=O`, the cytotoxicity is -3.1% (inactive).
Take `COC(=O)Cc1cc(=O)n2[nH]c(C)nc2n1`: the cytotoxicity is -15.9% (inactive).
For the compound `CCCn1nnc(NC(=O)COc2ccc(Cl)cc2)n1`, the cytotoxicity is -10.6% (inactive).
For `COc1ccc(NC(=O)C2CCN(S(=O)(=O)c3cccc4cccnc34)CC2)cc1`, the cytotoxicity was -6.3% (inactive).
As to `COc1ccccc1S(=O)(=O)Cc1ccc(C(=O)N2CCN(c3cccc(Cl)c3)CC2)o1`, the cytotoxicity was 60.8% (active).
Then `Clc1c(CSc2nc3ccccc3o2)nc2sccn12`, with 13.8% (inactive); and `c1ccc(OCc2nn3c(Cn4nnc5ccccc54)nnc3s2)cc1`, with -15.5% (inactive).
The value for `CC(=O)Nc1ccc(C)cc1NC(C)=O` was -3.9% (inactive); that for `COC(=O)c1ccc(NC(=O)c2ccccc2NS(C)(=O)=O)cc1` was 10.7% (inactive).
The value for `CCCSc1ccc2nc(NC(=O)OC)[nH]c2c1` was 67.1% (active); that for `COc1ccc(-c2[nH]c(-c3ccc(F)cc3)nc2SCC(=O)NCc2ccco2)cc1OC` was 0.1% (inactive); that for `Cc1nn(C(C)(C)C)c(OC(=O)C2CCCC2)c1S(=O)(=O)c1ccccc1` was -9.3% (inactive).
On to `O=C(O)c1cccnc1Oc1ccccc1`, for which the cytotoxicity was -7% (inactive).
For `COC(=O)c1ccc2c(=O)n(CCC3=CCCCC3)c(SCC(=O)N3CCCC3)nc2c1`, the cytotoxicity is -13.9% (inactive).
In the case of `N#CC(C#N)=c1ccc2c(c1)N1C3=C(CCCC3)CC3CCCCC31N=2` (configuration not stated), the cytotoxicity was 72% (active).
In the case of `COC(=O)Cc1cc(=O)n(-c2ccccc2)[nH]1`, the cytotoxicity was -18.7% (inactive).
The value for `O=C(CCc1nc2ccccc2[nH]1)Nc1ccc2c(c1)OCO2` was 5.9% (inactive).
As to `Cc1cccc2sc(NC(=O)CNS(=O)(=O)c3ccc(Br)s3)nc12`, the cytotoxicity is 1.3% (inactive).
Turning to `CN(C)CC(C(=O)c1ccccc1)c1ccccc1` (configuration not stated), the cytotoxicity is 103% (active).
With `Cc1ccc(S(=O)(=O)c2c(C)nn(C(C)(C)C)c2OC(=O)c2cccs2)cc1`, the cytotoxicity is -6.5% (inactive).
The value for `Cc1c(Cl)cccc1Nc1ccccc1C(=O)O` was -3.4% (inactive).
The value for `Cc1cc(C)n(S(=O)(=O)c2ccc3ccccc3c2)n1` was 28.5% (inactive); that for `Cc1cccc(-c2nnc(-c3ccc(N)cc3)o2)c1` was -2% (inactive); that for `O=C(OC1CCOC1=O)c1ccc(S(=O)(=O)N2CCCCCC2)cc1` (configuration not stated) was -10.6% (inactive).
As to `COc1ccc(NC(=O)N2CCCC2)cc1OC`, the cytotoxicity was -16.9% (inactive).
Turning to `CCN1CCN(C(=O)C2CCN(Cc3nc(-c4cccc(Cl)c4)oc3C)CC2)CC1`, the cytotoxicity is 9.2% (inactive).
The value for `COc1ccc(-c2oc(/N=C/N3CCOCC3)c(C#N)c2-c2ccc(OC)cc2)cc1` was -7.7% (inactive); that for `COc1ccc(C(NC(C)=O)c2ccc3cccnc3c2O)c(OC)c1` (configuration not stated) was 11.7% (inactive).
Then `Oc1ccc2c(c1)oc1cc(O)ccc12`, with 56.4% (active).
The value for `N#Cc1c(NC(=O)c2ccc(Br)o2)n(-c2ccccc2)c2nc3ccccc3nc12` was 54.7% (active); that for `Cc1ccc(S(=O)(=O)N(C)CC(=O)N2CCN(c3ccccn3)CC2)cc1` was 6.4% (inactive); that for `Cc1cc(C)nc(SC2=CS(=O)(=O)c3ccccc32)n1` was 4.3% (inactive).
`COc1ccc(C2=NOC(C(=O)NCc3ccccc3)C2)cc1` (configuration not stated): the cytotoxicity was 54.5% (active).
Then `Cc1nc2c3c(-c4ccccc4)c(-c4ccccc4)oc3ncn2n1`, with -9.4% (inactive).
Then `CCc1c(C(=O)Nc2ccc(S(=O)(=O)N3CCOCC3)cc2)csc1C`, with 11% (inactive).
As to `CC(C)C(=O)Nc1cccc(NC(=O)c2cccnc2)c1`, the cytotoxicity was -3.2% (inactive).
As for `CCOc1ccccc1C1C2C(=O)N(c3ccccc3)C(=O)C2ON1c1ccccc1` (configuration not stated), the cytotoxicity is -2.8% (inactive).
Then `CN(C)C(=O)c1nc(C#N)c(N(C)C)o1`, with 8.3% (inactive).
`Cc1cccc(C(=O)OCc2cc3ccccc3[nH]c2=O)c1`: the cytotoxicity is 8.5% (inactive).
The value for `Cc1cc(NC(=O)CS(=O)(=O)c2cn(Cc3cccc(F)c3)c3ccccc23)no1` was -2.5% (inactive); that for `CCn1c(C(O)c2ccccc2)nc2ccccc21` (configuration not stated) was -4.3% (inactive).

Source of the values: PubChem BioAssay AID430 (Sanford-Burnham Center for Chemical Genomics, 2006).
